Screen size: about 3,200 compounds; about 300 (9.4%) showed activity. For the sample, actives were picked, then their nearest neighbours and some compounds at random.
Test system: A673/TR/shEF
Assay: cell viability (LOESS-normalised, relative to median of negative controls) (log2 ratio); higher = more viable cells (less compound effect), active = hit call of the paper (over 3 MAD below the median)
Details: treatment time: 72 h
In short: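 Doxycycline, present or absent from 24 h before compounds, was used to induce EWS-FLI1 shRNA knockdown in A673/TR/shEF Ewing sarcoma cells at 1,500 per well in 384-well plates. Cells then received library compounds at two or more concentrations, or DMSO controls, for three days. Viability was measured by CellTiter-Glo luminescence on an Envision reader, and per-plate LOESS correction, division by the negative-control median and log2 transformation followed.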

[1] = 0.25 µM, library screen: screen2, EWS-FLI1 expression: high (no doxycycline)
[2] = 0.25 µM, library screen: screen2, EWS-FLI1 expression: low (doxycycline-induced shRNA knockdown)
[3] = 2.5 µM, library screen: screen2, EWS-FLI1 expression: high (no doxycycline)
[4] = 2.5 µM, library screen: screen2, EWS-FLI1 expression: low (doxycycline-induced shRNA knockdown)
[5] = 0.25 µM, library screen: screen1, EWS-FLI1 expression: high (no doxycycline)
[6] = 0.25 µM, library screen: screen1, EWS-FLI1 expression: low (doxycycline-induced shRNA knockdown)
[7] = 2.5 µM, library screen: screen1, EWS-FLI1 expression: high (no doxycycline)
[8] = 2.5 µM, library screen: screen1, EWS-FLI1 expression: low (doxycycline-induced shRNA knockdown)

Measured: cell viability (log2)

CCCCCCCCCCCCCC(=O)O[C@@H]1[C@@H](C)[C@@]2(O)[C@@H](C=C(CO)C[C@]3(O)C(=O)C(C)=C[C@@H]23)[C@@H]2C(C)(C)[C@]12OC(C)=O
active: [1] -0.184 | [2] -0.159 | [3] -0.478 | [4] -0.292

Oc1ccc2c3c1O[C@H]1c4[nH]c5ccccc5c4C[C@@]4(O)C(C2)N(CC2CC2)CCC314 (stereo not given in full)
inactive: [1] 0.0893 | [2] 0.051 | [3] 0.0722 | [4] 0.0157

C[C@]12CCC3C(CC[C@H]4C[C@H](O)CC[C@]34C)C1CC[C@@H]2C(=O)CO (stereo not given in full)
inactive: [1] 0.139 | [2] 0.0931 | [3] 0.0348 | [4] 0.0492

ClC1=C(Cl)C2(Cl)C3C(Cl)C(Cl)CC3C1(Cl)C2(Cl)Cl (stereo not given)
inactive: [5] 0.143 | [6] 0.19 | [7] 0.185 | [8] 0.0908

CC(N)C(O)c1ccc(O)c(O)c1 (stereo not given)
inactive: [5] 0.119 | [6] 0.0592 | [7] 0.146 | [8] 0.151

C#CCN[C@H](C)Cc1ccccc1
inactive: [1] 0.265 | [2] 0.101 | [3] 0.0823 | [4] 0.137

COc1cc2c(cc1OC)C1C(=O)c3ccc(O)c(CC=C(C)C)c3OC1CO2 (stereo not given)
inactive: [5] 0.0263 | [6] 0.0494 | [7] 0.046 | [8] 0.0598

C=C(C)[C@H]1Cc2c(ccc3c(=O)c4c(oc23)COc2cc(OC)c(OC)cc2-4)O1
inactive: [5] 0.0952 | [6] -0.0101 | [7] 0.0848 | [8] -0.0847

COc1cc2c(cc1OC)[C@H]1C(=O)c3ccc4c(c3O[C@H]1CO2)C[C@@H](C(C)C)O4
active: [5] -1.56 | [6] -0.67 | [7] -2.2 | [8] -0.747

COc1cc2c(cc1OC)[C@@H]1C(=O)c3ccc4oc(C(C)C)cc4c3O[C@@H]1CO2
active: [7] -0.307
inactive: [5] 0.0223 | [6] 0.0518 | [8] -0.129

C=C(C)[C@H]1Cc2c(ccc3c2O[C@@H]2COc4cc(OC)c(OC)cc4[C@@H]2C3=O)O1
inactive: 0.025 µM, library screen: screen2, EWS-FLI1 expression: high (no doxycycline) 0.0593 | 0.025 µM, library screen: screen2, EWS-FLI1 expression: low (doxycycline-induced shRNA knockdown) 0.0961
active: [5] -1.71 | [6] -0.663 | [1] -0.962 | [2] -0.539 | [7] -2.87 | [8] -1.24 | [3] -2.41 | [4] -0.955 | 25 µM, library screen: screen2, EWS-FLI1 expression: high (no doxycycline) -3.79 | 25 µM, library screen: screen2, EWS-FLI1 expression: low (doxycycline-induced shRNA knockdown) -1.03

COc1cc2c(cc1OC)-c1c(oc3c4c(ccc3c1=O)OC(C(C)C)C4)CO2 (stereo not given)
inactive: [5] 0.0422 | [6] 0.0484 | [7] 0.122 | [8] 0.0221

CCOP(=S)(OCC)SCn1c(=O)oc2cc(Cl)ccc21
inactive: [5] 0.0867 | [6] 0.153 | [7] 0.166 | [8] 0.163

CCOCN(C(=O)CCl)c1c(C)cccc1CC
inactive: [5] 0.105 | [6] 0.0121 | [7] 0.0903 | [8] -0.17

CC(=O)O[C@@H]1C2CC[C@@H]3C1(C[C@@H](O)[C@@]1(O)[C@@H](C[C@H](O)C1(C)C)[C@]3(C)O)C[C@@]2(C)O (stereo not given in full)
inactive: [5] 0.0646 | [6] 0.00107 | [7] 0.0644 | [8] 0.0594

COc1cc2occc2c2oc(=O)ccc12
inactive: [5] 0.133 | [6] -0.00777 | [7] 0.146 | [8] 0.0199

CCOC(=O)CC(SP(=S)(OC)OC)C(=O)OCC (stereo not given)
inactive: [5] 0.0518 | [6] 0.0626 | [7] 0.101 | [8] 0.14

CN[C@@H]1[C@@H](O)[C@@H](O[C@@H]2[C@@H](O)[C@H](O[C@H]3O[C@H](CN)CC[C@H]3N)[C@@H](N)C[C@H]2N)OC[C@]1(C)O
inactive: [5] 0.0502 | [6] -0.0312 | [7] 0.184 | [8] 0.0476

CC1(C)C2CC(=O)[C@]3(C)C(CC[C@@]4(C)[C@H](c5ccoc5)OC(=O)[C@H]5O[C@]543)[C@@]2(C)C=C[C@@H]1O (stereo not given in full)
inactive: [5] 0.0868 | [6] 0.0799 | [7] 0.177 | [8] 0.105

Oc1cc2c(cc1O)[C@H]1c3ccccc3CN[C@@H]1CC2
inactive: [1] 0.0852 | [2] -0.0099 | [3] 0.117 | [4] 0.00998

CC(C)N(CCC(C(N)=O)(c1ccccc1)c1ccccn1)C(C)C (stereo not given)
inactive: [5] 0.118 | [6] 0.068 | [1] 0.102 | [2] 0.0965 | [7] 0.167 | [8] 0.146 | [3] 0.0737 | [4] 0.0918

O=S1OCC2C(CO1)C1(Cl)C(Cl)=C(Cl)C2(Cl)C1(Cl)Cl (stereo not given)
inactive: [5] 0.126 | [6] 0.0993 | [7] 0.0998 | [8] -2.97

COc1ccc(CCN)cc1O
inactive: [1] 0.19 | [2] 0.105 | [3] 0.0411 | [4] 0.0823

CC1(C)C2C[C@@H](O)[C@]3(C)C(CC[C@@]4(C)[C@H](c5ccoc5)OC(=O)[C@H]5O[C@]543)[C@@]2(C)[C@@H](O)C[C@H]1O (stereo not given in full)
inactive: [5] 0.0675 | [6] 0.0959 | [7] 0.135 | [8] 0.0584

C[N+]1(C)[C@H]2CC(OC(=O)C(CO)c3ccccc3)C[C@H]1[C@H]1O[C@H]12 (stereo not given in full)
inactive: [1] 0.258 | [2] 0.0872 | [3] 0.133 | [4] -0.00973

CO[C@H]1[C@H](O)[C@H](O[C@H]2CC[C@@]3(C)[C@H](CC[C@@H]4[C@@H]3CC[C@]3(C)[C@@H](C5=CC(=O)OC5)CC[C@]43O)C2)O[C@@H](C)[C@@H]1O
inactive: [5] 0.0843 | [6] 0.064
active: [7] -4.02 | [8] -4.27

CO[C@H]1[C@H](O)[C@H](O[C@H]2CC[C@@]3(C=O)[C@H](CC[C@@H]4[C@@H]3CC[C@]3(C)[C@@H](C5=CC(=O)OC5)CC[C@]43O)C2)O[C@@H](C)[C@@H]1O
active: [5] -3.17 | [6] -3.22 | [7] -3.52 | [8] -4.22

Reference: the supplement of paper PMC6089552
